Screening data: PubChem, The Scripps Research Institute Molecular Screening Center
FBW7 activator = human FBW7 E3 ligase activation, primary screen; 0.13% of 650,000 active; AID 1259310; normalized activity (activation), % at 26.1 µM; AlphaScreen FBW7–phospho-cyclin E peptide binding, activator screen; in the data active = normalized activity above about 1.9%;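 note: purified mutant Fbw7 with reduced substrate affinity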
MITF inh = blocks human microphthalmia-associated transcription factor; AlphaScreen MITF homodimerization, bead proximity signal; inhibition, % at 2.6 µM; 0.91% of 650,000 active; in the data active = inhibition above about 50%;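 note: 0% = vehicle wells with protein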
Target sequence (O75030 whole entry, looked up): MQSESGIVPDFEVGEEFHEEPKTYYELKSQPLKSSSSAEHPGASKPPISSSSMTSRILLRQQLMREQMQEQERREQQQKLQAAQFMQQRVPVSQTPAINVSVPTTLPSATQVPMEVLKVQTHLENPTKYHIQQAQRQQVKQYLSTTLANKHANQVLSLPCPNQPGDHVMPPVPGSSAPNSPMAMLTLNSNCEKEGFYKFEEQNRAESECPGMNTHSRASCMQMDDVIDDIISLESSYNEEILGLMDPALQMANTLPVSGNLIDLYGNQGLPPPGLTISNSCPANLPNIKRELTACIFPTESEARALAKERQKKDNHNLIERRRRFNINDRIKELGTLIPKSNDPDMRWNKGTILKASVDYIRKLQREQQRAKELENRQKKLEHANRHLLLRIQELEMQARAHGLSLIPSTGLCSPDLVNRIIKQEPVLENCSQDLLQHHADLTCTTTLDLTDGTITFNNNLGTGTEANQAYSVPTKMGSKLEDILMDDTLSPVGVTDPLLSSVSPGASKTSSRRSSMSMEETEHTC
TEAD-YAP inh = TEAD-YAP interaction inhibition; HEK-TIYL cells, TEAD-Gal4/YAP UAS-luciferase luminescence; inhibition, % at 9.12 µM; 1.4% of 640,000 active; in the data active = inhibition above about 32%;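 note: 0% = median of test compound wells and 100% = reference inhibitor wells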
GPR151 activ = activators of human GPR151; Q8TDV0; PathHunter beta-arrestin GPR151 cells, luminescence; activation, % at 11.2 µM; AID 1508602; 1% of 650,000 active; in the data active = activation above about 4.9%;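 note: 0% = median of compound wells and 100% = cells with positive control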
GPR151 conf act = human GPR151 activation, confirmation screen; shares compounds with GPR151 activ; GPR151 PathHunter beta-arrestin cells, luminescence, 90 min; % of EA-reagent control over plate median; activation, % at 11.2 µM; 6,700 tested, under 10 active;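 active = mean percent activation across replicates above the confirmation screen cutoff of 4.91%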
GPR119 ag = activates human GPR119 in a GPR151 counter-screen | shares compounds with GPR151 activ | GPR119 PathHunter beta-arrestin cells, luminescence, 90 min; 0 = compound-well median, 100 = enzyme-acceptor control | activation, % at 11.2 µM | 0.3% of 6,700 active | AID 1508611;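 active = mean percent activation in the counterscreen above 29.09%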;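 note: counterscreen on off-target GPR119 to flag nonselective hits from the GPR151 activator screen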
An asterisk follows results filed as active; / = not tested or not shown. Rows were chosen to be rich in hits. Some 3.5% of all compounds tested hit in one or more screens of this group.

SMILES | FBW7 activator | MITF inh | TEAD-YAP inh | GPR151 activ | GPR151 conf act | GPR119 ag
Cc1cc(C(=O)Nc2ccccc2C(F)(F)F)on1 | 0 | 7 | -6 | 5.3* | 1 | 4
Cc1[nH][nH]c(=O)c1C(c1ccc(-c2ccc(C(=O)OC(C)C)cc2)o1)c1c(C)[nH][nH]c1=O | -1 | 0 | -27 | -1 | / | /
CN1CCN(C(=O)/C=C/c2c(Cl)cccc2Cl)CC1 | 0 | 6 | 3 | 7.2* | 0 | 5
c1ccc2c(-c3nc(NC4CC4)c4ncn(C5CCCCC5)c4n3)csc2c1 | 0 | -3 | -13 | 7.5* | -1 | -16
O=C(COC(=O)c1nc(-c2ccccc2)n(-c2ccccc2)n1)NC(=O)NCc1ccco1 | 0 | -4 | -3 | 0 | / | /
Cc1cc(C)cc(NC(=O)CC2CC3CCC2C3)c1 (stereo not drawn) | 0 | 0 | 0 | 8.7* | -1 | -2
O=C(Nc1ccc(F)cc1F)C1CCN(C(=O)c2ccc(Br)cc2)CC1 | 0 | 8 | 5 | 5.5* | 0 | -2
Cc1cccc(CNC2CCN(c3ccc(C(=O)N4CCCC(O)C4)cc3)CC2)n1 (stereo not drawn) | 0 | 6 | -8 | 6.7* | 0 | 0
Nn1c(CSc2nc3ccccc3o2)nnc1CSc1nc2ccccc2o1 | 0 | 0 | 4 | -1 | / | /
COc1cc(C(=O)Nc2nnc(Cc3ccc(Cl)cc3)s2)c([N+](=O)[O-])cc1OC | 0 | -2 | 12 | 6.1* | 2 | -3
S=C(NCCc1ccccc1)NCC(c1cccnc1)N1CCOCC1 (stereo not drawn) | 0 | -4 | 3 | 9.3* | 1 | 9
O=C(CC1=NS(=O)(=O)c2ccccc2N1)Nn1c(=S)[nH]c2ncccc2c1=O | 0 | 4 | 3 | 1 | / | /
O=C1N[C@@H](Cc2ccc(Cl)cc2)C(=O)N2CCN(C(=O)c3cc(Cl)cc(Cl)c3)C[C@H]12 | 0 | 1 | -6 | 15* | 1 | 10
CCOc1ccc2ccccc2c1C(=O)NCc1ccccn1 | 0 | 15 | -8 | 21* | 0 | 2
COc1ccc(CCNC(=O)C(=O)c2cc(Br)ccc2NC(C)=O)cc1OC | 0 | 5 | 9 | 1 | / | /
COc1ccccc1/C=N/NC(=O)c1ccc(NC(=O)c2ccc(F)cc2)cc1 | 0 | 21 | 0 | 1 | / | /
COc1ccc(S(=O)(=O)N(CC(=O)NCc2ccccc2OC)c2ccc(C)cc2)cc1 | 0 | 13 | 2 | -2 | / | /
CCOC(=O)c1oc2ccccc2c1NC(=O)c1ccccc1C | 0 | 11 | -2 | 0 | / | /
Cc1nn(CC(=O)Nc2ccc(O)cc2)c(C)c1[N+](=O)[O-] | 0 | 19 | 6 | 6.1* | 0 | 2
COc1ccc(-c2nnc(SCC(=O)Nc3ccc(N4CCOCC4)cc3)o2)cc1 | 0 | 0 | 17 | 6.1* | -1 | -8
Cc1ccc(-n2c3c(cc(C(=O)NCC4CCCO4)c2=O)C(=O)CC(C)(C)C3)cc1 (stereo not drawn) | 0 | -3 | 7 | 11* | 1 | -3
O=C(COC(=O)c1ccc(Br)cc1)NC(=O)Cc1ccccc1 | 0 | -15 | -6 | -1 | / | /
COCCNc1ncnc2c1cnn2Cc1ccc(Cl)cc1 | 0 | -2 | 8 | 1 | / | /
COc1ccc(OC)c(C(C)NC(=O)c2ccc(F)cc2)c1 (stereo not drawn) | 0 | 26 | 5 | 5.4* | 0 | -3
COc1ccc(CNc2c3c(nc4nncn24)CCC3)cc1 | 0 | -7 | -3 | 7.3* | -1 | -14
SMILES | FBW7 activator | MITF inh | TEAD-YAP inh | GPR151 activ | GPR151 conf act | GPR119 ag
CCOC(=O)c1ccc(Nc2nnc(-c3cc4cc(OC)ccc4oc3=O)s2)cc1 | 0 | 3 | -5 | 1 | / | /
CCOC(=O)N1CCC(=NNS(=O)(=O)c2cccc([N+](=O)[O-])c2)CC1 | 0 | -1 | -9 | 2 | / | /
O=C(c1ccc2ccccc2c1)N1CCN(c2ccccn2)CC1 | 0 | -1 | -1 | 2 | / | /
CC1CC(C)(C)NC(=S)N1CC(=O)N(C)c1ccc(Br)cc1 (stereo not drawn) | 0 | -5 | 15 | 2 | / | /
Cc1ccc(/C=C(/C#N)c2ccc3c(c2)OCO3)cc1[N+](=O)[O-] | 0 | 5 | -2 | -1 | / | /
O=[N+]([O-])c1ccc(OCCCN2CCCCCC2)cc1 | 0 | 30 | 7 | 0 | / | /
Cc1ccc(CN2CC(C(=O)NNC(=O)c3cccs3)CC2=O)cc1 (stereo not drawn) | 1 | 11 | 2 | 0 | / | /
Cn1c2sc3c(c2c(=O)n2nnnc12)CCCC3 | 0 | 2 | 4 | 1 | / | /
CC(=O)Nc1ccc(OCCn2c(C)c(C=C3C(=O)NC(=O)NC3=O)c3ccccc32)cc1 | 0 | 6 | -8 | 6.4* | -1 | -5
CCOc1cc(CN2CCN(C(=O)c3cccc(F)c3)CC2)ccc1OC | 0 | 47 | 6 | 1 | / | /
CC(=O)Nc1ccc(NC2=C(N3CCOCC3)C(=O)c3ccccc3C2=O)cc1 | 0 | 11 | -5 | -1 | / | /
COC(=O)COc1cc(C)cc2oc(=O)c(CC(=O)OC)c(C)c12 | 0 | 10 | 1 | 6.1* | 0 | 11
Cc1ccc(S(=O)(=O)N2C(=O)CCC2C(=O)O/N=C(\N)c2cccnc2)cc1 (stereo not drawn) | 0 | 3 | 2 | 5.2* | 1 | 7
CN1C(=O)CCC12CCN(Cc1c[nH]c3ccccc13)CC2 | 0 | 15 | -7 | 8.1* | 0 | -1
O=S(=O)(c1ccc(Cl)c(Cl)c1)N1CCCCC1 | 0 | 1 | 2 | 0 | / | /
Cc1ccc(C(=O)NC(Cc2c[nH]c3ccccc23)C(=O)O)cc1 (stereo not drawn) | 0 | -2 | -4 | -1 | / | /
CCOC(=O)COc1ccc2c(=O)c(Oc3cccc(OC)c3)coc2c1 | 0 | 2 | 3 | 5.3* | 2 | 6
CCOC(=O)C1=C(c2ccccc2)NC(SC)=C(C#N)C1c1cccnc1 (stereo not drawn) | 0 | 1 | 8 | 1 | / | /
O=S(=O)(c1cc(Br)ccc1Br)N1CCN(Cc2ccccc2)CC1 | 0 | 8 | 4 | -2 | / | /
COc1cc2c(cc1/C=C1/NC(=O)N(c3cccc(Cl)c3)C1=O)OCO2 | 0 | 1 | 11 | 8.5* | 0 | 7
CCn1c(SCC(=O)NCc2cccs2)nnc1-c1cccs1 | 0 | 5 | 21 | 6.9* | 0 | 0
CC(=O)Nc1nnc(COc2ccc(Br)cc2)s1 | 0 | 12 | -18 | 7.9* | 0 | -6
